According to PubChem BioAssay:
Where “and” joins values, the source holds several entries; their conditions need not be identical. Identical values can stand only once. Calls of active or inactive are those of the source.

Key:
[1] = system: Plasmodium falciparum Sir2 (PF13_0152, Sir2A); experiment: Plasmodium falciparum Sir2A binding compounds – biochemical, small-molecule microarray, 635 nm fluorescence, primary screen (AID 1098); details: fluorescence 635 nm, higher = more signal;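 note: score merges spot fluorescence intensity with its signal-to-noise ratio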
[2] = probe aDKK1 binding to arrayed compounds – biochemical, biotinylated probe, 635/667 nm fluorescence, primary screen (AID 1099); details: small-molecule microarray, higher = more signal;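 note: score merges 667nm spot fluorescence with signal to noise across triplicate slides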
[3] = probe aCHRDL2 binding to arrayed compounds – biochemical, biotinylated probe, 635/667 nm fluorescence, primary screen (AID 1100); details: small-molecule microarray, higher = more signal
[4] = change in splice reporter luminescence, either direction, cell-based, HEK293, spliceosome inhibition project, primary screen (AID 1101); details: HEK293 splicing luciferase reporter, 24 h, higher = more signal, called active from +8 up or from −8 down;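 note: HEK293 cells carrying a splicing-competent luciferase reporter gene; test concentration not given here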
[5] = target: Fibroblast growth factor 10 (Homo sapiens) (UniProt O15520); experiment: compounds binding fibroblast growth factor 10 – biochemical, small-molecule microarray, 635 nm fluorescence, primary screen (AID 1102); details: FGF10 binding, fluorescence 635 nm, higher = more signal
Chain of Fibroblast growth factor 10 (Homo sapiens) (O15520 whole entry, looked up): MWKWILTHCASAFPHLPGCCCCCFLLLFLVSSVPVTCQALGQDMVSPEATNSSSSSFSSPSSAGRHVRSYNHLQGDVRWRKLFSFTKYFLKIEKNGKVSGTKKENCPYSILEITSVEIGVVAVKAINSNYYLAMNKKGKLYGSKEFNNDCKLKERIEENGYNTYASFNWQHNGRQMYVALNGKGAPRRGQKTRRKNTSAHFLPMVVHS

[6] = system: glycogen synthase kinase-3 (GSK3A per assay name; protocol says GSK3B); experiment: compounds binding glycogen synthase kinase-3 – biochemical, small-molecule microarray, 635 nm fluorescence, GSK3A, primary screen (AID 1103); details: fluorescence 635 nm, higher = more signal; note: the record names both GSK3A and GSK3B
[7] = target: Epidermal growth factor receptor (Homo sapiens) (UniProt P00533); experiment: compounds binding epidermal growth factor receptor – biochemical, small-molecule microarray, 635 nm fluorescence, primary screen (AID 1104); details: EGFR binding, higher = more signal;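 note: score merges 667 nm emission intensity with spot signal to noise over triplicate slides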
Chain of Epidermal growth factor receptor (Homo sapiens) (P00533 whole entry, looked up): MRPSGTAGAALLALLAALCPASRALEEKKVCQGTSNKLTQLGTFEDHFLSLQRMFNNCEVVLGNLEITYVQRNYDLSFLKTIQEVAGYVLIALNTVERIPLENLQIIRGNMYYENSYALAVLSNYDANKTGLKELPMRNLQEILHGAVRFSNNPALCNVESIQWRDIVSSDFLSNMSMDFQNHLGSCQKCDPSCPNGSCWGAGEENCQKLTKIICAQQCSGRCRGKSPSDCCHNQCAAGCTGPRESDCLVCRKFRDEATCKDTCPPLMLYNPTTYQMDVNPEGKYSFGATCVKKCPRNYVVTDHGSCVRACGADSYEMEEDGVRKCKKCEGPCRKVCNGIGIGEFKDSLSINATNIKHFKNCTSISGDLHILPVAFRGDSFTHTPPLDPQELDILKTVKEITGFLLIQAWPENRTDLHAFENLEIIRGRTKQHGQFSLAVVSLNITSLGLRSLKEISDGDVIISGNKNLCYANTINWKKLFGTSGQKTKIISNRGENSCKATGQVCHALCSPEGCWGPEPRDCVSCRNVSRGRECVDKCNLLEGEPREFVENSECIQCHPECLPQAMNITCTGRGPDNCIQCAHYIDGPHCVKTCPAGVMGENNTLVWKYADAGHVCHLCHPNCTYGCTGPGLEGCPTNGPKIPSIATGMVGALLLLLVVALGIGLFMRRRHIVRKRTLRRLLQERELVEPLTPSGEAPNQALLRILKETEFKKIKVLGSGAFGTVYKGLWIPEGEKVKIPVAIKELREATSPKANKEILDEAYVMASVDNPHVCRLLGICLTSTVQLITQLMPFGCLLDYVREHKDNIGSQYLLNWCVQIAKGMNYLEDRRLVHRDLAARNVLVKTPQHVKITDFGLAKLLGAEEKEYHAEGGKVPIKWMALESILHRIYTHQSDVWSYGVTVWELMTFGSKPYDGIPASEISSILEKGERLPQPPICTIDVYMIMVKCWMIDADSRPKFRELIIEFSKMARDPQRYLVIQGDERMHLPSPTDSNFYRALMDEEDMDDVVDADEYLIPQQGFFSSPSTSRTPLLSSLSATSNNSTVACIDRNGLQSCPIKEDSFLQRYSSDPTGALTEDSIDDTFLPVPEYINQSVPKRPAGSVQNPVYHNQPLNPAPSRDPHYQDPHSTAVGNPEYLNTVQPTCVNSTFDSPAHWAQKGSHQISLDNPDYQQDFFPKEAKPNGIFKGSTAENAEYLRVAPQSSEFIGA

[8] = target: Follistatin-related protein 3 (Homo sapiens) (UniProt O95633); experiment: compounds binding follistatin-related protein 3 – biochemical, small-molecule microarray, 635 nm fluorescence, primary screen (AID 1105); details: FSTL3 binding, higher = more signal;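 note: score merges emission near 667 nm and signal to noise per printed spot across three slides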
Chain of Follistatin-related protein 3 (Homo sapiens) (O95633 whole entry, looked up): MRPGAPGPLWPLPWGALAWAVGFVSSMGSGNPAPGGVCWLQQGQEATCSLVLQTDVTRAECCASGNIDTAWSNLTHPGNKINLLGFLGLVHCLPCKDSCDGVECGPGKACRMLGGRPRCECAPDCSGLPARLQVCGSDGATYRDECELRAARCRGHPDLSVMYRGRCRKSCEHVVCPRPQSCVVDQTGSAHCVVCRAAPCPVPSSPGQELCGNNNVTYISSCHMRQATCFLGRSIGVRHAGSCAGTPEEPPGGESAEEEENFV

[9] = target: Dickkopf-related protein 1 (Homo sapiens) (UniProt O94907); experiment: small molecules binding DKK1 protein – biochemical, small-molecule microarray, 635 nm fluorescence scan, primary screen (AID 1106); details: higher = more signal;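 note: score merges emission near 667 nm with signal to noise over three replicate slides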
Chain of Dickkopf-related protein 1 (Homo sapiens) (O94907 whole entry, looked up): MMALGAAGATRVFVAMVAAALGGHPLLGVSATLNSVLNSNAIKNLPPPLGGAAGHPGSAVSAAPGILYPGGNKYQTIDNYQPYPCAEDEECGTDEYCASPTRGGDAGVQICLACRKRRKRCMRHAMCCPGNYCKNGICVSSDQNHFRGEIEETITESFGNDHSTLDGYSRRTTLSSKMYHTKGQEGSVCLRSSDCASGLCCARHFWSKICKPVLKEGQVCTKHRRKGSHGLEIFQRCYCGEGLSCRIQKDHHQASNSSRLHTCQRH

[10] = system: Inhibin beta A chain (activin A); experiment: small molecules binding activin A – biochemical, small-molecule microarray, 635 nm fluorescence scan, primary screen (AID 1107); details: INHBA, higher = more signal;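 note: mouse activin A protein probed at 4.33 µg/mL on printed slides; score merges bound-protein fluorescence near 667 nm with spot signal-to-noise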
[11] = system: Human papillomavirus type 1a protein E7 (residues 44-93); experiment: small molecules binding HPV E7 44-93 – biochemical, small-molecule microarray, residues 44-93, 635 nm fluorescence, primary screen (AID 1108); details: fluorescence 635 nm, higher = more signal;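 note: E7 fragment applied at 1 µg/mL in TBST for 1 h at 4 C; score combines spot fluorescence with its signal to noise ratio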
[12] = hepatitis C replication reporter changes, two-sided – Huh7 cells, luciferase reporter, HCV replication inhibitor project, primary screen (AID 1109); details: Huh7 HCV replicon luciferase reporter, 48 h; higher = more signal;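 note: huh7 hepatoma cells harbouring a luciferase neomycin HCV replicon reporter; luciferase luminescence as measure of HCV replicon replication; test concentration not given here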
[13] = target: Left-right determination factor 2 (Homo sapiens) (UniProt O00292); experiment: small molecules binding LEFTY2 protein – biochemical, small-molecule microarray, 635 nm fluorescence scan, primary screen (AID 1110); details: higher = more signal
Chain of Left-right determination factor 2 (Homo sapiens) (O00292 whole entry, looked up): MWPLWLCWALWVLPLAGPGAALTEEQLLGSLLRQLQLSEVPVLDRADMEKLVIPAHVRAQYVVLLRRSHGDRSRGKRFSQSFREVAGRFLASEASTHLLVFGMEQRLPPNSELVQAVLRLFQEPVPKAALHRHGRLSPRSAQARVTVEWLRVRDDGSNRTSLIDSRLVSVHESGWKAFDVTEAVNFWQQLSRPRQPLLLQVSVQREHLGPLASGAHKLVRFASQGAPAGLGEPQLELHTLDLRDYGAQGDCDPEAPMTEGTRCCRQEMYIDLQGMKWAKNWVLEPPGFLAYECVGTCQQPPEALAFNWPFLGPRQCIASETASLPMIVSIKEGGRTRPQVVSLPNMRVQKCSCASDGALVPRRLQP

[14] = target: Calmodulin-1 (Homo sapiens) (UniProt P0DP23); experiment: small molecules binding calmodulin-1 with EGTA – biochemical, small-molecule microarray, Cy5-labelled CALM1, profiling panel (AID 1111); details: Cy5-CALM1 binding fluorescence, higher = more signal;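 note: labelled calmodulin applied in Tris saline Tween buffer holding calcium plus EGTA and DTT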
[15] = target: Calmodulin-1 (Homo sapiens) (UniProt P0DP23); experiment: small molecules binding Ca-loaded calmodulin-1 – biochemical, small-molecule microarray, Cy5-labelled CALM1, plus calcium, artefact control for SMM control-protein annotation, profiling panel (AID 1112); details: Cy5-CALM1 binding fluorescence, higher = more signal;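 note: score merges spot fluorescence with signal to noise from triplicate slides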
[16] = probe aWnt5a binding to arrayed compounds – biochemical, biotinylated probe, 635/667 nm fluorescence, primary screen (AID 1113); details: small-molecule microarray, higher = more signal;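 note: score merges 667 nm fluorescence intensity with signal-to-noise per printed feature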
[17] = probe aShh binding to arrayed compounds – biochemical, biotinylated probe, 635/667 nm fluorescence, primary screen (AID 1114); details: small-molecule microarray, higher = more signal;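 note: probe is biotin-labelled aShh protein from a stem cell growth factor screen; measures binding of labelled protein to compounds printed on the slide; score merges feature fluorescence at 667 nm with signal-to-noise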
[18] = probe aNog binding to arrayed compounds – biochemical, biotinylated probe, 635/667 nm fluorescence, primary screen (AID 1115); details: small-molecule microarray, higher = more signal;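 note: probe is biotinylated aNog protein used at 0.15 µg/mL for 1 h at 4 C; z-score combines 667 nm fluorescence of each spot with its signal to noise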
[19] = target: Torsin-1A-interacting protein 1 (Homo sapiens) (UniProt Q5JTV8); experiment: compound microarray binding of lysate hLAP1 – cell lysate, small-molecule microarray, COS7 lysate, 635/667 nm fluorescence, primary screen (AID 1116); details: 635 nm fluorescence, higher = more signal
Chain of Torsin-1A-interacting protein 1 (Homo sapiens) (Q5JTV8 whole entry, looked up): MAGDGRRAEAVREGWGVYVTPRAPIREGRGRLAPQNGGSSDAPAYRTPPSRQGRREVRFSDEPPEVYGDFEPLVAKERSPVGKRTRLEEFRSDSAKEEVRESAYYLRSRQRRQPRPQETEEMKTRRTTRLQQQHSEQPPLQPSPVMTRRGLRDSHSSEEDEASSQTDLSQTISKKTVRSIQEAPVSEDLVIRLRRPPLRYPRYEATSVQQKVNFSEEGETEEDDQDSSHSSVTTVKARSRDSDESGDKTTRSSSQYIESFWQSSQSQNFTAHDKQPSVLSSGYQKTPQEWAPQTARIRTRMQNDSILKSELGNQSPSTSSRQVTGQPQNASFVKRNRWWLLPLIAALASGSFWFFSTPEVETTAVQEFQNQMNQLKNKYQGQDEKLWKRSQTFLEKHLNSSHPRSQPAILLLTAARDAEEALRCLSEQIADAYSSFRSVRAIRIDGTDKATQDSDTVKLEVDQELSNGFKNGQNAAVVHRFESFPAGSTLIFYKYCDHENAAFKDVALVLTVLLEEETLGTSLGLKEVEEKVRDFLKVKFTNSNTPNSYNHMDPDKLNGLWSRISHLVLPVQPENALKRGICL

[20] = target: Alpha-bungarotoxin (Bungarus multicinctus) (UniProt P60615); experiment: compounds binding labelled alpha-BTX control protein – biochemical, small-molecule microarray, Alexa647 label, 635/667 nm fluorescence, artefact control for SMM control protein annotation, profiling panel (AID 1117); details: alpha-BTX-A647 binding fluorescence, higher = more signal
Chain of Alpha-bungarotoxin (Bungarus multicinctus) (P60615 whole entry, looked up): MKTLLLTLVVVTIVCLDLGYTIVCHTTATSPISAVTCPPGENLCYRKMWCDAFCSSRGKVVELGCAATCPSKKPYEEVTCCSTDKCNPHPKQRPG

SMILES	composite z-score [1]	composite z-score [2]	composite z-score [3]	z-score [4]	composite z-score [5]	composite z-score [6]	composite z-score [7]	composite z-score [8]	composite z-score [9]	composite z-score [10]	composite z-score [11]	z-score [12]	composite z-score [13]	composite z-score [14]	composite z-score [15]	composite z-score [16]	composite z-score [17]	composite z-score [18]	composite z-score [19]	composite z-score [20]
CCOC(=O)C[C@H]1[C@H](OC(=O)c2ccccc2-c2ccccc2)[C@@H](NC(=O)c2ccccc2)c2cc(OCCCO)ccc2N1C(=O)c1ccc2ccccc2n1	-0.134 and 0.522	0.298 and -0.106	0.229 and 0.0414	-0.0583 (inactive) and -0.0708 (inactive)	0.97 and 0.586	0.612 and 0.576	0.284 and 0.207	0.47 and 0.8	0.452 and 0.19	0.227 and 0.981	0.288 and 1.08	-1.19 and -0.583	0.668 and 0.619	-0.118 and 1.47	-0.148 and 0.227	0.0324 and -0.108	-0.2 and 0.0078	-0.122 and 0.386	0.491 and 0.364	0.328 and 0.833
C[N+](C)(C)CCCCNC(=O)[C@H]1C[C@H]2C(=O)N[C@@H](CCCC[N+](C)(C)C)C(=O)N2[C@H]1c1cccc(OCCO)c1	1.82 and 1.11	-0.171 and 0.256	-0.537 and -0.421	0.00747 (inactive) and -0.387 (inactive)	1.51 and 1.39	0.0299 and 1.1	0.622 and 1.27	1.45 and 1.51	1.44 and 1.81	0.282 and 0.696	-0.779 and 0.569	-1.34 and -0.59	1.36 and 1.28	-1.49 and -0.367	-0.691 and -0.325	-0.127 and -0.0512	0.0948 and 0.395	-0.249 and -0.234	1.89 and 2.53	-0.559 and 0.47
CO[C@H]1COC(=O)CC=C[C@@H](C)COC(=O)[C@@H](OCc2ccccc2)C=C[C@@H]1C	0.661	-0.533	-1.54	0.19 (inactive)	0.241	1.1	0.831	1.32	0.644	1.57	-0.418	-0.0629	1.32	-0.779	-2.05	-0.34	0.149	-0.378	0.417	0.205
C=C(C)C(=O)OC[C@@H]1CN2[C@@H](CC[C@@H](C)[C@@H]2c2ccc(Br)cc2)C(=O)O1	0.913	-0.199	-0.374	-0.46 (inactive)	0.634	0.399	0.263	1.08	0.872	0.984	0.854	0.867	0.891	-0.265	-0.157	-0.109	0.0684	-0.259	0.183	0.548
C[C@@H]1CN2[C@@H](CC[C@@H](C)[C@@H]2c2ccc(Br)cc2)C(=O)O1	-0.638 and -0.597	-0.295 and -0.239	-0.211 and -0.583	-0.142 (inactive) and -1.21 (inactive)	-0.0428 and 0.337	-0.534 and -0.046	0.167 and 0.49	-0.579 and -0.462	0.313 and 0.233	0.502 and 0.45	-0.561 and -0.15	-0.67 and 1.5	0.57 and 0.0106	-0.235 and -0.676	-0.535 and 0.1	-0.148 and -0.206	-0.59 and -0.428	0.0014 and -0.287	-0.0307 and -0.0763	-0.209 and 0.0857
